Screens: PubChem BioAssay, National Center for Advancing Translational Sciences (NCATS)
AmpC detergent – qHTS Inhibitors of AmpC Beta-Lactamase (assay with detergent); actives 0.041% (n = 370,000); AID 485294, 2010; Potency, µM (series often up to 114 µM), inactives show top-dose activity change, negative = inhibition, hits mostly inhibitors; P00811; AmpC hydrolysis of nitrocefin, absorbance 480 nm, 0.01% Triton;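 also: 0% = no-compound wells and -100% = no-enzyme wells; nearly all actives have a fitted effect of over 25% in size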
Target sequence (P00811 whole entry, looked up): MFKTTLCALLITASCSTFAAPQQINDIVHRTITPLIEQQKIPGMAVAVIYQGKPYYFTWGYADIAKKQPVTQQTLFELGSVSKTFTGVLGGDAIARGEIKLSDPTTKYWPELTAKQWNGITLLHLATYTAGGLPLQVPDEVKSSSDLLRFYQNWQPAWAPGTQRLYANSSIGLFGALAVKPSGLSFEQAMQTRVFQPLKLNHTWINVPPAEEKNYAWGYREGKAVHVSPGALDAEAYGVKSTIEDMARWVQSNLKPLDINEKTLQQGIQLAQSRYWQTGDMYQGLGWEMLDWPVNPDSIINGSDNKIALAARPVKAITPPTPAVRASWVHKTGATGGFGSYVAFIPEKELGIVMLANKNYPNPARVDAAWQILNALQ
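AmpC (5.3 nM in the dispensed reagent) in 20 mM phosphate pH 7.0 with 0.01% (detergent screen) or 0.0001% Triton X-100 was preincubated with compounds for 15 min at room temperature. Nitrocefin was then added from an 800 uM solution, and hydrolysis was followed at 480 nm.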
Pf growth 48h – Primary qHTS for delayed death inhibitors of the malarial parasite plastid, 48 hour incubation | P. falciparum luciferase growth in erythrocytes, 48 h | AID 504832, 2011 | Potency, µM (titrated, usually from 28.7 µM), inactives show top-dose activity change, negative = inhibition, hits mostly inhibitors | actives 5.9% (n = 310,000); also: % is scaled to controls: 0 for no effect and ±100 for the full control effect
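Here the parasites carry a stable luciferase gene and grow inside erythrocytes in Albumax-based RPMI medium with compound for one erythrocytic cycle. Activity is scored as loss of luminescent signal.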
SARS PLP yeast – qHTS of Yeast-based Assay for SARS-CoV PLP | S. cerevisiae expressing SARS-CoV PLpro, growth rescue | actives 0.19% (n = 330,000) | Potency, µM (titrated, usually from 32.9 µM), for the others: at the highest dose activity, positive = growth rescue, actives largely listed as activators; calls by dose curve; also: 0% is about no effect; nearly all actives have a fitted effect of over 55% in size
Sm TGR inh – qHTS Assay for the Inhibitors of Schistosoma Mansoni Peroxiredoxins; Schistosoma mansoni thioredoxin glutathione reductase (TGR), Q962Y6; purified TGR, DTNB reduction, TNB absorbance 405 nm; Potency, µM (top dose mostly 114 µM), for inactives: at the highest dose activity change, negative = inhibition, actives largely listed as inhibitors; actives 3% (n = 360,000); AID 485364, 2010; also: % is scaled to controls: 0 for no effect and ±100 for the full control effect; nearly all actives have a fitted effect of over 60% in size
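TGR 20 nM + NADPH 100 uM (dispensed conc.), cpd preinc 15 min RT; start with NADPH (500 uM addition) then DTNB (15 mM addition). Kinetic TNB absorbance, 405 nm filter. Four-parameter Hill fit across titration.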
Pf growth 96h – Primary qHTS for delayed death inhibitors of the malarial parasite plastid, 96 hour incubation; P. falciparum luciferase reporter growth, 96 h; Potency, µM (doses to about 28.7 µM), without a hit: top-dose activity change, negative = inhibition, most hits filed as inhibitors; AID 504834, 2011; actives 6.9% (n = 320,000); also: % is scaled to controls: 0 for no effect and ±100 for the full control effect
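Infected RBCs, 2% Hct / 0.05% parasitemia final; luciferase-reporter P. falciparum; cpd 96 h, 37 C, 5% CO2; luciferase detection reagent; luminescence.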
AmpC no deterg – qHTS Inhibitors of AmpC Beta-Lactamase (assay without detergent) | AID 485341, 2010 | Potency, µM (top dose mostly 57.1 µM), inactives show at the highest dose activity change, negative = inhibition, usual class: inhibitors | P00811 | AmpC nitrocefin hydrolysis, absorbance 480 nm, 0.0001% Triton | actives 0.52% (n = 330,000);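 also: plate controls were no compound for no effect and no enzyme for full effect; nearly all actives have a fitted effect of over 20% in size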
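AmpC (5.3 nM in the dispensed reagent) in 20 mM phosphate pH 7.0 with 0.01% (detergent screen) or 0.0001% Triton X-100 was preincubated with compounds for 15 min at room temperature. Nitrocefin was then added from an 800 uM solution, and hydrolysis was followed at 480 nm.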
Active calls of the source: *; u = inconclusive; x = not tested or not shown. Most compounds without a hit are left out; they make up all but 12% or so of the library. Unless noted, calls follow the shape of the dose curve; as a rule, active = well fitted curve in the direction sought with a large enough effect; inconclusive = small, poorly fitted or top-dose-only effect, or another doubt; inactive = no such curve, though single readings can be large; an effect the other way counts as inactive or inconclusive. Potency is read from the fitted curve at half-maximal effect.

SMILES	AmpC detergent	Pf growth 48h	SARS PLP yeast	Sm TGR inh	Pf growth 96h	AmpC no deterg
COc1ccc2[nH]c3c(=O)n(CCCCC(=O)NCCC(C)C)c(=S)[nH]c3c2c1	-16%	u	2%	-7%	5.2µM*	-26%
CC12C(=O)N(CCC(=O)O)C(=O)C1C1C=CC2C1 (centres undefined)	9%	5%	6%	6%	u	-16%
O=C(Cn1nc(-c2ccccc2)nc(Cc2ccccc2)c1=O)Nc1ccccc1	-1%	x	x	-3%	x	x
O=C(Nc1ccc(S(=O)(=O)Nc2ccccc2)cc1)C1COc2ccccc2O1 (centres undefined)	2%	u	-32%	7%	0.47µM*	-1%
COc1ccc(C2C(C(=O)N3CCC(C(N)=O)CC3)CC(=O)N2c2ccc(OC)cc2)cc1 (centres undefined)	-2%	u	0%	-3%	5.2µM*	-4%
CCC(=O)N1CCc2cc(Br)cc(S(=O)(=O)N3CCCC(C(=O)NCc4ccccc4)C3)c21 (centres undefined)	11%	x	x	1%	x	x
CN(C)c1ccc(Nc2nc(N)c([N+](=O)[O-])c(N3CCOCC3)n2)cc1	u	u	2%	-16%	10µM*	-52%
COc1ccccc1NC(=O)c1ccc2c(c1)N(CC#N)C(=O)C(C)(C)O2	0%	-23%	6%	9%	12µM*	2%
O=c1cc(/C=C/c2cccs2)[nH]c2ccccc12	1%	9.3µM*	-3%	-13%	x	-35%
Cc1noc(C)c1C(=O)OCC(=O)c1c[nH]c2ccccc12	u	9.3µM*	-3%	-1%	u	-23%
O=S(=O)(c1ccc(Cl)c(C(F)(F)F)c1)N1CCN(CC(O)COCC2CCCO2)CC1 (centres undefined)	-3%	-11%	u	-5%	112%	150%
COc1cccc(C(=O)N2CCN(C(=O)C3CC3)CC2)c1	-12%	10%	9%	2%	12µM*	-3%
N#Cc1c(N2CCSCC2)nsc1-c1ccccc1Cl	-1%	u	-5%	-8%	u	-34%
CCc1ccc(Nc2cc(C(=O)NCCCN3CCOCC3)c3ccccc3n2)cc1	-8%	x	6%	3%	5.2µM*	190%
COC(=O)c1cc(C(=O)OC)[nH]n1	11%	-12%	-1%	9%	u	-9%
Oc1c(C(c2ccccc2)N2CCN(c3cccc(Cl)c3)CC2)sc2nc(-c3ccco3)nn12 (centres undefined)	-2%	x	x	-1%	x	x
COc1ccccc1NC(=O)N(Cc1ccco1)Cc1cc2ccc(C)c(C)c2[nH]c1=O	-13%	u	7%	u	4%	5%
CCN(CC)c1ccc(NC(=O)c2ccc(Br)o2)c(C)c1	u	7.4µM*	-2%	-16%	x	-25%
CC1CCCCC1NC(=O)CCCCCn1c(=S)[nH]c2ccccc2c1=O (centres undefined)	-12%	u	-2%	-8%	u	-32%
CCOC(=O)C1=C(COC(=O)/C=C/c2ccccc2)NC(=O)NC1C (centres undefined)	u	6%	-9%	-14%	36%	-6%
CCOC(=O)c1c(CCl)nc2ccccc2c1-c1ccccc1	-6%	-1%	-2%	25µM*	3%	-41%
CCn1cc(/C=C(\NC(=O)c2ccccc2OC)C(=O)NCCCN2CCOCC2)c2ccccc21	-10%	u	u	-20%	9.3µM*	114%
O=C(Nc1nnc(-c2ccccc2)o1)C1CCCN1S(=O)(=O)c1cccs1 (centres undefined)	u	-20%	-1%	8%	7%	0%
Cc1ccc(NC(=O)CSc2nc3nc(C)cc(C)c3c(=O)[nH]2)cc1	6%	28%	5%	9%	2.3µM*	-5%
COc1ccc(Cc2nn3c(-c4ccccc4OC)nnc3s2)cc1	-3%	9.3µM*	-3%	-16%	u	3%
SMILES	AmpC detergent	Pf growth 48h	SARS PLP yeast	Sm TGR inh	Pf growth 96h	AmpC no deterg
CCc1ccc(C(=O)N2CCC(c3nc4ccccc4s3)CC2)cc1	1%	13%	-2%	-16%	3.3µM*	51%
CC(C)c1ccc(NS(=O)(=O)c2ccc3[nH]cc(C(=O)NCC4CCCO4)c(=O)c3c2)cc1 (centres undefined)	-1%	x	x	6%	x	x
COc1ccccc1N1C(=O)CC(Sc2nc(C)cc(C)n2)C1=O (centres undefined)	-2%	-1%	0%	0%	x	-28%
CC(Nc1nc(-c2ccncc2)nc2ccccc12)c1ccccc1 (centres undefined)	1%	5.2µM*	-3%	-5%	4.7µM*	-18%
CO[C@H]1C[C@@H]2CC[C@@H](C)[C@@](O)(O2)C(=O)C(=O)N2CCCC[C@H]2C(=O)O[C@H]([C@H](C)C[C@@H]2CC[C@@H](O)[C@H](OC)C2)CC(=O)[C@H](C)/C=C(\C)[C@@H](O)[C@@H](OC)C(=O)[C@H](C)C[C@H](C)/C=C/C=C/C=C/1C	x	1.5µM*	x	x	1.5µM*	x
CCN(CC)CCN1C(=O)c2ccccc2NC1c1ccc(C)cc1 (centres undefined)	-1%	1.7µM*	1%	1%	x	-15%
NC(=O)c1c(NC(=O)C2CC=CCC2C(=O)O)sc2c1CCCCC2 (centres undefined)	-3%	0%	-3%	50µM*	u	-42%
COc1ccccc1/C=N/NC(=O)c1ccc2c(c1)OCO2	-10%	u	5%	7%	u	-57%
Fc1ccc(NC(=S)NC2CCN(Cc3ccccc3)CC2)cc1	-6%	-9%	0%	x	0%	-20%
CCCCN(C(=O)CSc1nnc(-c2ccc(Cl)cc2)o1)c1c(N)n(CC(C)C)c(=O)[nH]c1=O	-2%	13µM*	-2%	0%	u	-12%
CCCCCCNC(=O)c1cc(-c2ccco2)nc2ccccc12	-2%	-16%	-24%	3.2µM*	u	4%
Cc1cccc(N(C(=O)c2snc(C(N)=O)c2N)C(C(=O)NCC2CCCO2)c2c[nH]c3ccccc23)c1 (centres undefined)	-6%	u	-2%	0%	44%	160%
CC(CCc1ccc(O)cc1)NCCC(c1ccccc1)c1ccccc1 (centres undefined)	-9%	u	5%	3%	u	-24%
CC1(OC(=O)CCc2ccccc2)C(=O)C=C2C=C(c3ccc(C#N)cc3)N(C3CCCC3)C=C2C1=O (centres undefined)	-1%	u	4%	3%	u	75%
Cc1ccc(C(=O)Cn2nnc3ccccc32)cc1	-7%	137%	1%	5%	12µM*	-48%
CCOC(=O)C1CCC(CN(Cc2c(Cl)cccc2Cl)S(=O)(=O)c2ccc(Cl)cc2)CC1 (centres undefined)	10%	x	x	-8%	x	x
CCOC(=O)c1oc2ccc3c(c2c1C)C(=O)CC1(CCN(C(=O)OCC)CC1)O3	u	2.6µM*	u	-6%	16%	-19%
N#Cc1ccc(C(c2nnnn2C2CCCC2)N2CCC(Cc3ccccc3)CC2)cc1 (centres undefined)	-14%	4.7µM*	3%	14%	143%	-18%
